Shown are actives, neighbours in structure and some others; about 2.4% of the full set was active somewhere.
SENP7 inh: SENP7 protease inhibitors, primary screen, biochemical, luminescence, uHTS; inhibition, % at 5 µM; recombinant SENP7, Z-RLRGG-aminoluciferin luminescence, 40 min; Sentrin-specific protease 7 (Homo sapiens), Q9BQF6; actives 1.5% (n = 330,000);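 active = inhibition above about 50% at the single test dose, limit read from the data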
SENP6 inh: SENP6 protease inhibitors, primary screen, biochemical, luminescence, uHTS; Recombinant SENP6 catalytic domain, aminoluciferin luminescence; inhibition, % at 10 µM; actives 1.8% (n = 330,000);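 active = inhibition above about 50% at the single tested dose, limit read from the data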
Target sequence (Q9GZR1 628-1112 limits assumed): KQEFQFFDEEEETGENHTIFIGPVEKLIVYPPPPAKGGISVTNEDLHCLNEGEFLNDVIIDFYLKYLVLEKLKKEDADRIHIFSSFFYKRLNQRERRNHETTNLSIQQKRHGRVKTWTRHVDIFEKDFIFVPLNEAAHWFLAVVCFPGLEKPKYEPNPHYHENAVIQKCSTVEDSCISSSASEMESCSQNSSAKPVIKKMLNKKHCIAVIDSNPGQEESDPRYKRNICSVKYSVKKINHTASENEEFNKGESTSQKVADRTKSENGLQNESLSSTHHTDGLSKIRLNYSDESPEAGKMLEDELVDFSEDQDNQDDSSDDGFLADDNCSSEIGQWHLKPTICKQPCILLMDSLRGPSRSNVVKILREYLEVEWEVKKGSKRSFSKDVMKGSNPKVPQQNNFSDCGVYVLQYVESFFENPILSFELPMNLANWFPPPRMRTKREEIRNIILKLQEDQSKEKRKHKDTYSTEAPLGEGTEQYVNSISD
SENP8 block-1: SENP8 protease inhibitors, primary screen, biochemical, luminescence; Sentrin-specific protease 8 (Homo sapiens), Q96LD8; purified SENP8, Z-RLRGG-aminoluciferin cleavage; inhibition, % at 10 µM; actives 1.2% (n = 330,000); in the data active = inhibition above about 50%
Platelet DG rel: inhibitors of platelet dense granule secretion, primary screen, cell-based, MLPCN, human platelets; human platelet-rich plasma, SFLLRN dense granule ATP release, luminescence; inhibition, %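 (compounds screened at 7.5 µM in platelet-rich plasma)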; actives 0.22% (n = 300,000);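 active = mean replicate score, as percent of positive control, at or above 50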
SENP8 block-2: human SENP8 protease inhibitors, primary screen, biochemical, fluorescence, Nedd8 protein substrate, uHTS; recombinant SENP8; actives 0.64% (n = 360,000); inhibition, % at 20 µM; in the data active = inhibition mostly above about 40%, no sharp cut-off; inactive = mostly below about 27%
SENP8 conf: SENP8 protease inhibitors, retest, confirmation, biochemical, luminescence, single concentration; shares compounds with SENP7 inh; Recombinant SENP8, Z-RLRGG-aminoluciferin luminescence, 60 min; inhibition, % at 12.5 µM; actives 40% (n = 6,200); AID 488912, 2010;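 active = mean inhibition across replicates above about 50%, limit read from the data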
SENP6 confirm: SENP6 protease inhibitors, confirmation, biochemical, luminescence, single concentration; shares compounds with SENP7 inh; recombinant SENP6, Z-RLRGG-aminoluciferin luminescence; inhibition, % at 12.5 µM; actives 58% (n = 6,200); AID 488915, 2010
SENP7 confirm: SENP7 protease inhibitors, retest, confirmation, biochemical, luminescence, single concentration; inhibition, % at 12.5 µM; actives 69% (n = 6,200); AID 488917, 2010; recombinant SENP7, Z-RLRGG-aminoluciferin luminescence, 40 min; shares compounds with SENP7 inh
Casp3 select: caspase-3 protease inhibitors, confirmation, selectivity assay for SENP inhibitor project, biochemical, single concentration. shares compounds with SENP7 inh. inhibition, % at 12.5 µM. purified caspase-3, Z-DEVD-aminoluciferin luminescence, 60 min. AID 488918, 2010. actives 60% (n = 6,200);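 active = mean inhibition above about 50%, limit read from the data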
SENP luc ctr: luminescence interference (SENP counter-screen); Pre-incubated SENP8/Z-RLRGG-aminoluciferin, luciferase luminescence interference; AID 488919; actives 39% (n = 6,200); shares compounds with SENP7 inh; inhibition, % at 12.5 µM;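 active = mean inhibition above about 50% when retested at one dose, limit read from the data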
Large screens that a line does not name were inactive (follow-up assays come after a bar, where shown).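 The calls were made as follows, unless noted: active = mean inhibition above about 50% in the one-dose retest (limit read from the data); inactive = the rest.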

C(=C\c1ccccc1)/C=N/Nc1nc2ccccc2s1	SENP6 inh 51 | SENP8 conf inactive | SENP6 confirm inactive | SENP7 confirm inactive | Casp3 select inactive | SENP luc ctr inactive
Cc1cccc(Cc2nc3ccccc3[nH]2)c1	none (no result: SENP7 inh, SENP6 inh, SENP8 block-1, Platelet DG rel)
Clc1ccc(-c2cc3ccccc3[nH]2)cc1	SENP6 inh 70.8 | SENP8 conf inactive | SENP6 confirm inactive | SENP7 confirm 78.1 | Casp3 select inactive | SENP luc ctr inactive
CC(C)(C)NC(=O)CN(C(=O)CN1C(=O)C(=O)c2ccccc21)C(C)(C)C	none
O=C(CN1CCN(Cc2ccc(F)cc2)CC1)NCc1ccccc1	none
O=C(c1cc(C2CC2)nn1-c1ccccc1)N1CCN(c2ccc(O)cc2)CC1	none (no result: Platelet DG rel)
CCCCN1CCCC1CNC(=O)c1cc(C#N)c2ccccc2c1OC (centres undefined)	none (no result: SENP8 block-2)
Cc1cc(=O)[nH]c(SCC(=O)c2ccccc2)c1C#N	SENP6 inh 74.0, SENP8 block-1 60.2 | SENP8 conf 72.5 | SENP6 confirm 74.0 | SENP7 confirm 93.6 | Casp3 select 82.0 | SENP luc ctr 79.3
CC1(C(=O)NS(=O)(=O)c2ccc(C#N)cc2)CCN1C(=O)C1(c2ccccc2)CCCC1 (centres undefined)	none (no result: SENP7 inh, SENP6 inh, SENP8 block-1, Platelet DG rel)
CCN1C(=O)/C(=C/N2CCc3ccccc32)SC1=S	SENP7 inh 56 | SENP8 conf inactive | SENP6 confirm inactive | SENP7 confirm inactive | Casp3 select inactive | SENP luc ctr inactive
Nc1ccccc1-c1nc2ccccc2s1	SENP7 inh 59, SENP6 inh 76, SENP8 block-1 54 | SENP8 conf 61 | SENP6 confirm 83 | SENP7 confirm 96 | Casp3 select 55 | SENP luc ctr inactive
CCCN1C2=C(C(=O)CC(C)(C)C2)C(c2ccc(F)cc2)C2=C1c1ccccc1C2=O (centres undefined)	none
Cn1c(=O)[nH]c2nc[nH]c2c1=O	none
O=C(Nc1c(F)cccc1F)C1CCN(C(=O)c2cccs2)CC1	none
COc1ccc(C(=O)Nc2nnc(-c3ccco3)s2)cc1	SENP7 inh 95, SENP6 inh 88, SENP8 block-1 78 | SENP8 conf inactive | SENP6 confirm inactive | SENP7 confirm inactive | Casp3 select inactive | SENP luc ctr inactive
COc1ccc(OC)c(NC(=O)CSc2nc3nc(C)cc(C)n3n2)c1	none (no result: Platelet DG rel)
O=C1/C(=C/c2cccc([N+](=O)[O-])c2)Oc2cc(O)ccc21	SENP6 inh 67.4, SENP8 block-1 54.4 | SENP8 conf inactive | SENP6 confirm inactive | SENP7 confirm inactive | Casp3 select inactive | SENP luc ctr inactive
O=c1[nH]c(-c2ccccc2)cnc1-c1ccccc1	SENP7 inh 73.7, SENP6 inh 52.0 | SENP8 conf inactive | SENP6 confirm inactive | SENP7 confirm inactive | Casp3 select inactive | SENP luc ctr inactive
Cc1cccc(OC(=O)c2cccnc2)c1C	none
Cc1cc(C(=O)Nc2ccc3ccccc3c2)oc1C	SENP7 inh 53.8, SENP6 inh 68.3, SENP8 block-1 60.9 | SENP8 conf inactive | SENP6 confirm 66.5 | SENP7 confirm 88.9 | Casp3 select 50.1 | SENP luc ctr 52.6
O=C(COc1ccccc1)Nc1cccc(-c2ccc(N3CCOCC3)nn2)c1	SENP7 inh 53, SENP6 inh 61 | SENP8 conf inactive | SENP6 confirm inactive | SENP7 confirm 76 | Casp3 select 66 | SENP luc ctr inactive
COc1ccc(-c2cn(Cc3ccc(C(N)=O)cc3)c(-c3ccncc3)n2)cc1	SENP7 inh 68.1, SENP6 inh 71.6, SENP8 block-1 61.2 (no result: Platelet DG rel) | SENP8 conf 70.6 | SENP6 confirm 68.8 | SENP7 confirm 91.4 | Casp3 select 75.8 | SENP luc ctr 54.1
Cc1ccc2sc(-c3ccc(NC(=O)/C=C\C(=O)O)cc3)nc2c1	SENP6 inh 72, SENP8 block-1 55 | SENP8 conf inactive | SENP6 confirm inactive | SENP7 confirm inactive | Casp3 select inactive | SENP luc ctr inactive
Cc1ccc(S(=O)(=O)N2CCOCC2)cc1C(=O)NNC(=O)c1ccoc1C	none
Cc1c(/C=C/C(=O)c2ccccc2O)cnn1C	SENP7 inh 67.0, SENP6 inh 63.1 | SENP8 conf inactive | SENP6 confirm 55.3 | SENP7 confirm 81.1 | Casp3 select inactive | SENP luc ctr inactive
Cc1ccc2occ(/C=C/C(=O)O)c(=O)c2c1	SENP6 inh 74.1 | SENP8 conf 64.3 | SENP6 confirm 58.3 | SENP7 confirm 86.1 | Casp3 select 58.5 | SENP luc ctr 60.6
COc1ccc2nc3cccc(OC)c3nc2c1	SENP6 inh 72.6 | SENP8 conf inactive | SENP6 confirm inactive | SENP7 confirm inactive | Casp3 select 51.3 | SENP luc ctr inactive
O=C(COC(=O)C1CCN(S(=O)(=O)c2cccs2)CC1)Nc1ccc(F)cc1F	none
COc1ccc(C(=O)CSC(=S)N2CCCCC2)cc1	none (no result: SENP7 inh, SENP6 inh, SENP8 block-1, Platelet DG rel)
O=C(Nc1cccnc1)c1cc(-c2ccc3c(c2)OCO3)on1	SENP7 inh 96, SENP6 inh 77 | SENP8 conf inactive | SENP6 confirm inactive | SENP7 confirm 62 | Casp3 select 79 | SENP luc ctr inactive
CCCCNC(=S)NNC(=O)c1csc(CC)c1	none
COc1ccc2c(c1OC)CN(C)CCc1cc3c(cc1C(O)C2)OCO3 (centres undefined)	none
Cc1occc1C(=O)Nc1ccc2c(c1)OCCO2	SENP7 inh 84, SENP6 inh 89, SENP8 block-1 73 | SENP8 conf inactive | SENP6 confirm 78 | SENP7 confirm 95 | Casp3 select 90 | SENP luc ctr 76
